Source: PubChem
PfG6PD inh: PfG6PD (Plasmodium falciparum) enzyme inhibition; PfGluPho enzyme, NADPH resazurin-diaphorase fluorescence; inhibition, % at 20 µM; hit rate 0.78% among 350,000; AID 504690;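 active = inhibition reaching at least a set limit at 20 µM in the primary screen, cut at about 59% in these data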
PfM18AAP inh: PfM18AAP enzyme inhibition | inhibition, % at 7.35 µM | AID 1822 | hit rate 1.2% among 290,000 | recombinant PfM18AAP, H-Glu-NHMec fluorogenic cleavage;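 active = inhibition above the campaign mean inhibition over all tested compounds plus 3 SD, cut at about 28% in these data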
A3G deaminase: inhibitors of human APOBEC3G DNA deaminase; hit rate 0.28% among 330,000; AID 493012; Q9HC16; recombinant A3G, ssDNA deamination FAM/TAMRA fluorescence; inhibition, % at 20 µM;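 active = inhibition of at least 40% at 20 µM, with no more than 30% in the related APOBEC3A deaminase screen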
Target sequence (Q9HC16 whole entry, looked up): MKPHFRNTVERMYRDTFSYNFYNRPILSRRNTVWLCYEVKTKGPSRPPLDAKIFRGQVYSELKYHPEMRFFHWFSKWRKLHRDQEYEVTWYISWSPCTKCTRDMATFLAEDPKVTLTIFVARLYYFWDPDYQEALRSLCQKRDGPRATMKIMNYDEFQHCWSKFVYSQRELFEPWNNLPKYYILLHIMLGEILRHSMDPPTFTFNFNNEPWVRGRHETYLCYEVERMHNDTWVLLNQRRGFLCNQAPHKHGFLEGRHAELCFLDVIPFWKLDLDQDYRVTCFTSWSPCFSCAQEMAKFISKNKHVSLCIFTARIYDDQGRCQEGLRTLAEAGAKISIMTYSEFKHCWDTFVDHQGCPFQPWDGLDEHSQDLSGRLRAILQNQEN
APOBEC3A inh: blocks human APOBEC3A ssDNA deamination | P31941 | inhibition, % at 20 µM | recombinant A3A, FAM/TAMRA ssDNA deamination fluorescence | AID 493011 | hit rate 0.41% among 330,000;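 active = at least 40% inhibition at 20 µM here, with at most 30% in a related deaminase screen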
Target sequence (P31941 whole entry, looked up): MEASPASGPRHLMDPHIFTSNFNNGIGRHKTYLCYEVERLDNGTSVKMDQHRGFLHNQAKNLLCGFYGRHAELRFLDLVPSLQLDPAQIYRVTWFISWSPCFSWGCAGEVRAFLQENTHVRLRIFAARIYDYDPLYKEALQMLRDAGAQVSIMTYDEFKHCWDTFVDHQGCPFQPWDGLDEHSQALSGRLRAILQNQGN
Yeast superoxide: caloric restriction mimetics inhibiting age-related superoxide in yeast; S. cerevisiae aged cells, superoxide DHE fluorescence; stronger effect = lower value; AID 2690; hit rate 0.18% among 330,000; superoxide response (% of plate mean), % at 10 µM;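 active = superoxide response under a set limit, about three screen SD below normal, cut at about 65% in these data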;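 also: yeast aged for seven days with compound at 30 °C before DHE staining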
PfG6PD confirm: confirmation of Plasmodium falciparum G6PD inhibitors; shares compounds with PfG6PD inh; recombinant PfGluPho, NADPH-diaphorase-resazurin fluorescence; inhibition, % at 20 µM; hit rate 34% among 2,400;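 active = inhibition of at least 50% at 20 µM in any single replicate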
Diaph ctr 10uM: diaphorase inhibition or oxidation at 10 uM NADPH | inhibition, % at 20 µM | hit rate 39% among 820 | shares compounds with PfG6PD inh | diaphorase-coupled resazurin reduction, fluorescence, NADPH 10 uM;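 active = average inhibition reaching 50% or more with the compound at 20 µM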;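 also: resorufin red fluorescence formed as diaphorase reduces resazurin using NADPH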
Diaphorase 30uM: counter-screen for P. falciparum G6PD inhibitors: diaphorase inhibitors, oxidizers. shares compounds with PfG6PD inh. Diaphorase/resazurin coupled assay, resorufin fluorescence, 30 uM NADPH. inhibition, % at 20 µM. hit rate 29% among 820. AID 504863;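 active = inhibition averaging 50% or more, tested at 20 µM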
A number is an active result; . = inactive; / = no result given. Compounds with a hit are over-represented: about 2.4% of the library has one in this group of screens.

SMILES	PfG6PD inh	PfM18AAP inh	A3G deaminase	APOBEC3A inh	Yeast superoxide	PfG6PD confirm	others
CN(C)S(=O)(=O)c1cccc(NC(=O)c2ccc(-n3cncn3)c([N+](=O)[O-])c2)c1	.	/	.	.	.	/
CC(C)c1ccc(C2CC(=O)N3CN(Cc4ccco4)CSC3=C2C#N)cc1 (stereo unspecified)	61	.	.	.	.	.
Cc1ccc(S(=O)(=O)N(CC(=O)NCc2ccco2)Cc2ccccc2F)cc1	72	.	/	/	/	.
CCOc1ccc(NC(=O)CN(C)C(=O)C2CCN(C(=O)Nc3ccccc3)CC2)cc1OCC	.	/	/	/	/	/
Cc1cccc(C(=O)Nc2sc3c(c2C(=O)O)CCC3)c1	60	.	.	.	.	.
O=c1cc(-c2ccccc2)oc2cc(O)c(O)c(O)c12	102	/	.	.	.	95	Diaph ctr 10uM=94;Diaphorase 30uM=81
Cc1cc(N=NC(=O)c2ccccc2O)c2ccccc2c1O	64	.	.	.	.	49	Diaph ctr 10uM=.;Diaphorase 30uM=.
Cc1cc(C(=O)CCC(=O)Nc2cccc(F)c2)c(C)s1	.	/	/	/	/	/
COc1ccc(CN(C)CC(=O)Nc2ccccc2C(=O)NC2CC2)cc1F	.	/	.	.	.	/
C#CCOCCOCCOCCNc1nc(N2CCN(C(=O)CCCCCCCCCCNC(=O)[C@H](CCCCN)n3cc(CCO)nn3)CC2)nc(N2CCN(C(=O)CCCCCCCCCCNC(=O)[C@H](CCCCN)n3cc(CCO)nn3)CC2)n1	68.4	/	.	.	.	.
CCc1cccc(NC(=O)C2CCCN2S(=O)(=O)c2ccc3c(c2)CC(C)N3C(C)=O)c1 (stereo unspecified)	.	.	.	.	.	/
Cc1ccc2c(c1)-c1cc(C)ccc1C2=O	.	/	/	/	/	/
COc1ccc(OC)c(NC(=O)C2CCCN(S(C)(=O)=O)C2)c1 (stereo unspecified)	.	.	.	.	.	/
COc1cccc2c1-c1c(C(=O)O)cccc1C2=O	.	.	.	.	.	/
CCOc1ccccc1N1CC(C(=O)N(C)Cc2cccnc2)CC1=O (stereo unspecified)	.	.	.	.	.	/
CC1=CC(C)(C)NC(=S)N1c1cc(C)cc(C)c1	63	.	.	.	.	.
O=C(O)c1cccc(NC(=S)N/N=C/c2ccccn2)c1	68	.	.	.	.	.
NNC(=O)c1cccc(S(=O)(=O)Nc2cccc(C(F)(F)F)c2)c1	.	.	.	.	.	/
COc1ccccc1OCC(=O)NNC(=O)CCCC(=O)NNC(=O)COc1ccccc1OC	.	.	.	.	.	/
CCN(CC(=O)NC(C)C)C(=O)Cc1ccc(C)c(C)c1	.	.	.	.	.	/
CS(=O)(=O)CCC(C(=O)O)N1C(=O)c2ccc(Oc3ccc(Cl)cc3)cc2C1=O (stereo unspecified)	.	.	.	.	.	/
CN(C(=S)NC(=O)C1CC1)c1ccc(O)cc1	60	/	.	.	.	.
Nc1cc(S(=O)(=O)N2CCOCC2)ccc1N1CCCCC1	69	/	.	.	.	.
C#CCNCCS(=O)(=O)N(Cc1ccc(Br)cc1)[C@@H](CC(C)C)C(=O)O	.	/	.	.	.	/
COc1ccc(Nc2ccc(OC)cc2)cc1	64	.	.	.	.	.
SMILES	PfG6PD inh	PfM18AAP inh	A3G deaminase	APOBEC3A inh	Yeast superoxide	PfG6PD confirm	others
O=C1C=C(NCc2ccccc2)c2ccccc2C1=O	118	.	/	/	/	.
CC1(CC(=O)N/N=C/c2ccc(-c3ccc(C(=O)O)cc3)o2)OCCO1	.	.	.	.	.	/
COc1ccc(N/C=C2\CCc3ccccc3C2=O)cc1	91	37	.	.	.	.
CN(Cc1ccccc1F)C(=O)CN1CCN(S(=O)(=O)c2ccc3c(c2)OCCCO3)CC1	.	/	.	.	.	/
C=CCNC(=S)NNC(=O)c1ccc([N+](=O)[O-])cc1	.	.	.	.	.	/
O=c1[nH]c(CN2CCN(c3ccc(O)cc3)CC2)nc2scc(-c3ccc(Cl)cc3)c12	78.5	.	.	.	.	.
COc1ccccc1NS(=O)(=O)c1cc(N)ccc1N1CCCC1	70	/	.	.	.	.
CC(=O)c1ccc(NC(=S)Nc2cccc3cnccc23)cc1	63.5	.	.	.	.	.
CC1(C)CC(=O)C2=C(C1)NC(=S)C(C#N)C21CCCCC1 (stereo unspecified)	76	29	.	.	.	.
CN1CCN(NC(=O)Nc2cccc(F)c2)CC1	.	.	.	.	.	/
COc1cccc(/C=C2/C(=O)NN(c3ccccc3)C2=O)c1	.	.	/	/	.	/
O=C(CCl)NCCN1C(=O)S/C(=C\c2cccnc2)C1=O	72	.	.	.	.	66	Diaph ctr 10uM=.;Diaphorase 30uM=.
S=c1[nH]c(-c2ccc(Cl)cc2)cs1	62	.	.	.	.	.
CC(NC(=O)CN1C(=O)NC2(CCCCC2)C1=O)c1ccc(S(N)(=O)=O)cc1 (stereo unspecified)	.	/	/	/	/	/
Cc1ccc(S(=O)(=O)N2CC3(O)CN(C(=O)OC(C)C)N(C(=O)OC(C)C)CC3(OC(=O)NCc3ccco3)C2)cc1 (stereo unspecified)	.	/	/	/	/	/
Cc1nn(C)c(C)c1C(C)NC(=O)c1cc(COc2ccc(F)c(F)c2)on1 (stereo unspecified)	.	.	.	.	.	/
C(=C\c1ccco1)/c1ccc2ccccc2n1	66	.	.	.	.	.
Cc1c(C(=O)N2CCNCC2)oc2ccccc12	.	.	.	.	.	/
COc1ccc2cc(CN(Cc3ccco3)C(=S)NCC3CCCO3)c(=O)[nH]c2c1 (stereo unspecified)	66.7	.	.	.	.	.
CC(N=Cc1cc([N+](=O)[O-])ccc1O)c1ccccc1 (stereo unspecified)	.	.	.	.	.	/
O=C(O)c1ccccc1NC(=O)C1CCN(S(=O)(=O)c2cccc3nsnc23)CC1	.	.	.	.	.	/
Nc1cc2nc[nH]c2cc1N	59.7	.	.	.	/	.
Cc1ccc(/C=C/C(=O)N2CC(=O)Nc3ccccc32)o1	72.5	.	.	.	.	.
Cc1ccc(NC(=O)c2cc([N+](=O)[O-])ccc2N2CCOCC2)cc1C	.	.	.	.	.	/
CN1CCc2c(sc3c2c(=O)n(-c2ccccc2)c2nnc(SCc4ccccc4)n32)C1	60	.	.	.	.	.
O=c1c2ccc(F)cc2sn1-c1ccccc1	128	/	/	/	/	106	Diaph ctr 10uM=.;Diaphorase 30uM=.
COc1cc(CNC2CCCCCCC2)c(Br)cc1OCCO	.	.	.	.	.	/
COc1ccc(C2CC(=O)N3CN(Cc4ccco4)CSC3=C2C#N)cc1 (stereo unspecified)	59	30	.	.	.	.
CC(C)c1nnc(NC(=O)c2ccc3ccccc3c2)s1	74	.	.	.	.	.
